Screens: PubChem, several laboratories
FGF22 binding: shifts melting point of recombinant human FGF22 | Q9HCT0 | recombinant FGF22 thermal shift, SYPRO orange fluorescence; percent of sucrose octasulfate shift, DMSO zero | activity (Tm shift, normalised), % at 9.99 µM | 340,000 compounds, 1.5% hits;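 active = mean Tm shift, scaled 0 neutral to 100 positive control, at about 1.3% or above, every replicate too, limit read from the data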
ADAM17 inh: inhibitors of human ADAM17. recombinant ADAM17, EDANS/DABCYL FRET peptide cleavage. inhibition, % at 6.95 µM. 370,000 compounds, 0.83% hits. AID 720648;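 active = inhibition above the mean of compounds lying between control limits plus 3 SD, set per campaign, cut at about 8.5% in these data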
Target sequence (P78536 215-824 limits assumed): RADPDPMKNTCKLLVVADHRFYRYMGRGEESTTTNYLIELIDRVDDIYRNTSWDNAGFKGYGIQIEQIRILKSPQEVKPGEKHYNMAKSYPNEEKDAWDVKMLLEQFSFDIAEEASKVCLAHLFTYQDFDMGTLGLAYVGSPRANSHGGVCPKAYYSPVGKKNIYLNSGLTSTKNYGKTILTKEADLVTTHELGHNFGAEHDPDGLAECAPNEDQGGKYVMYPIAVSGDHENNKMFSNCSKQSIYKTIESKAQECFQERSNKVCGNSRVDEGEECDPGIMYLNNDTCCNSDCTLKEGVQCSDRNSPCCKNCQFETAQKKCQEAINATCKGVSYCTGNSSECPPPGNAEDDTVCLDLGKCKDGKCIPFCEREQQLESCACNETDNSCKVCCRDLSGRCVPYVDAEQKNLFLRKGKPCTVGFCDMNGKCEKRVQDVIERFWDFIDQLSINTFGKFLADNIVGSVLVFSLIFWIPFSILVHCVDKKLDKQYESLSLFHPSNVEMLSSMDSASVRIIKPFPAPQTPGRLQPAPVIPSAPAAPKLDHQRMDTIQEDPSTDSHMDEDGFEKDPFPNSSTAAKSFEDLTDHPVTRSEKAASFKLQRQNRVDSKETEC
ADAM10 inh: inhibits human ADAM10. O14672. recombinant ADAM10, EDANS/DABCYL FRET peptide cleavage, 3 h. inhibition, % at 7 µM. 370,000 compounds, 0.62% hits;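 active = inhibition above a per-campaign cutoff equal to the mean of compounds falling between control-based bounds plus 3 SD, cut at about 20% in these data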
Ecoli rRNA inh: inhibits bacterial ribosomal RNA function over humanized ribosomes. GFP signal change (wild-type ribosome), % (test concentration not listed). E. coli WT GFP vs humanized-ribosome RFP mutants, fluorescence, 24 h; hits give low values; DMSO median 0, no signal -100. 350,000 compounds, 1.6% hits;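 active = significant combined selectivity score with lowered wild-type GFP, culture density cut under 30%, mutant RFP and density less affected; inactive = any of these conditions unmet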
proKLK7 act: proKLK7 (human) activation, primary screen; purified proKLK7, EDANS-DABCYL substrate fluorescence; 100% is mature enzyme control, 0% vehicle; AID 652039; activation, % at 7 µM; 370,000 compounds, 0.9% hits;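 active = activation above the mean of all tested compounds plus 3 SD, computed per campaign excluding outliers beyond control limits, cut at about 13% in these data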
Hits are given with their value. Most compounds without a hit are left out; they make up all but 3.8% or so of the library.

Screening COc1ccc(N2CCN(CCS(=O)(=O)c3cc(Cl)ccc3Cl)CC2)cc1 returned FGF22 binding inactive, ADAM17 inh inactive, ADAM10 inh inactive, Ecoli rRNA inh -21.6 and proKLK7 act inactive.
For O=C1N[C@@H](Cc2c[nH]c3ccccc23)COC(=O)[C@H](Cc2ccc(F)cc2)C/C=C\C[C@@H]1CC(=O)N(CCO)Cc1ccccc1 the results were FGF22 binding inactive, ADAM17 inh inactive, ADAM10 inh inactive, Ecoli rRNA inh inactive and proKLK7 act inactive.
For COc1ccc(CCNC(=O)c2ccc(Cl)c(S(=O)(=O)N3CCCC3)c2)cc1 the results were FGF22 binding inactive, ADAM17 inh inactive, ADAM10 inh inactive, Ecoli rRNA inh -29 and proKLK7 act inactive.
Screening COc1ccc(S(=O)(=O)N(C)C[C@@H]2OCCCC[C@@H](C)Oc3ccc(NS(=O)(=O)c4ccc(Cl)cc4)cc3C(=O)N([C@@H](C)CO)C[C@H]2C)cc1 returned Ecoli rRNA inh inactive.
O=C(C[C@H]1C=C[C@H](NC(=O)C2CC2)[C@@H](CO)O1)Nc1nccs1 was read as FGF22 binding inactive and Ecoli rRNA inh inactive.
O=C(NCC1CCCCC1)[C@@H]1[C@@H](CO)[C@@H]2Cn3c(cccc3=O)[C@H]1N2C(=O)c1cccnc1 was read as Ecoli rRNA inh inactive.
For O=C(CSc1nnc(NC(=O)c2ccccc2F)s1)NC1CCCC1 the results were FGF22 binding inactive, ADAM17 inh inactive, ADAM10 inh inactive, Ecoli rRNA inh inactive and proKLK7 act inactive.
Screening CC(=O)C1CCC2C3CCC4CC(OC(=O)CCC(=O)O)CCC4(C)C3C(=O)CC12C (stereo unspecified) returned FGF22 binding 44, ADAM17 inh inactive, ADAM10 inh inactive, Ecoli rRNA inh inactive and proKLK7 act inactive.
`O=C(NC1CC1)C1=C[C@@H](c2ccc(Br)cc2)C[C@@H](OCCCCO)O1` gave FGF22 binding inactive, ADAM17 inh inactive, ADAM10 inh inactive, Ecoli rRNA inh -19 and proKLK7 act inactive.
Screening Fc1cccc(F)c1/C=N/N1CCOCC1 returned FGF22 binding inactive, ADAM17 inh inactive, ADAM10 inh inactive, Ecoli rRNA inh inactive and proKLK7 act inactive.
`COc1ccc(N2CCN(C(=O)c3ccc(NS(=O)(=O)c4ccc(F)cc4)cc3)CC2)cc1` gave ADAM17 inh inactive, ADAM10 inh inactive and proKLK7 act inactive.
`COC(=O)C1=C(C)N(Cc2ccc(C(F)(F)F)cc2)C(=NCc2ccccc2)NC1c1ccc(Cl)cc1` (stereo unspecified) gave FGF22 binding inactive, ADAM17 inh inactive, ADAM10 inh inactive, Ecoli rRNA inh -42 and proKLK7 act inactive.
Screening Cc1[nH]c2ccccc2c1CCNC(=O)c1c(N)no[n+]1[O-] returned FGF22 binding inactive, ADAM17 inh inactive, ADAM10 inh inactive, Ecoli rRNA inh -21 and proKLK7 act inactive.
Screening O=C(COc1ncnc2scc(-c3ccc(F)cc3)c12)NCc1ccco1 returned ADAM17 inh inactive, ADAM10 inh inactive and proKLK7 act inactive.
For CC1=Cc2ccccc2C(C#N)N1C(=O)c1ccccc1 (stereo unspecified) the results were FGF22 binding 43.9, ADAM17 inh inactive, ADAM10 inh inactive, Ecoli rRNA inh inactive and proKLK7 act inactive.
Screening Cc1c(C(C)(C)O)[nH]c2ccc(C(F)(F)F)cc12 returned FGF22 binding inactive, ADAM17 inh inactive, ADAM10 inh inactive, Ecoli rRNA inh inactive and proKLK7 act inactive.
For CC(=O)N1CCC(N(CCN2CCOCC2)C(=O)Nc2ccc(Cl)c(Cl)c2)CC1 the results were FGF22 binding inactive, ADAM17 inh inactive, ADAM10 inh inactive, Ecoli rRNA inh -40.0 and proKLK7 act inactive.
`Cc1noc(C)c1NC(=O)NCC[C@@H]1CC[C@@H](NC(=O)c2ccccc2)[C@H](CO)O1` gave FGF22 binding inactive and Ecoli rRNA inh inactive.
For O=C(c1cc(COc2ccc3ncccc3c2)on1)N1CCCC1 the results were FGF22 binding inactive, ADAM17 inh inactive, ADAM10 inh inactive, Ecoli rRNA inh -23.6 and proKLK7 act inactive.
Cc1cccc(NC(=O)c2nc[nH]c2C(=O)Nc2cccc(C)c2)c1 was read as FGF22 binding inactive, ADAM17 inh inactive, ADAM10 inh inactive, Ecoli rRNA inh inactive and proKLK7 act inactive.
Cn1c(=O)c2cc(NC(=S)NCc3ccccc3F)ccc2n1Cc1ccccc1 was read as FGF22 binding inactive, ADAM17 inh inactive, ADAM10 inh inactive, Ecoli rRNA inh inactive and proKLK7 act inactive.
C=CCN1C(=O)/C(=C/c2ccc(O)c(OC)c2)S/C1=N/c1nccs1 was read as ADAM17 inh inactive, ADAM10 inh 22 and proKLK7 act inactive.
C[C@@H]1CN(C)C(=O)c2cc(N)ccc2O[C@H]1CN(C)C(=O)OC(C)(C)C was read as Ecoli rRNA inh inactive.
COc1ccc(C2CC(c3ccc4ccccc4c3)=NN2C(=O)CN2CCC(C(N)=O)CC2)cc1 (stereo unspecified) was read as FGF22 binding inactive, ADAM17 inh inactive, ADAM10 inh inactive, Ecoli rRNA inh -48.2 and proKLK7 act inactive.
CCCc1c(-c2cccc(Cl)c2)ncn1Cc1cccc(-c2ccccc2)c1 was read as FGF22 binding inactive, ADAM17 inh inactive, ADAM10 inh inactive, Ecoli rRNA inh inactive and proKLK7 act inactive.
CN(C)S(=O)(=O)c1ccc(C(=O)OCc2ccc([N+](=O)[O-])cc2)cc1 was read as FGF22 binding 44, ADAM17 inh inactive, ADAM10 inh inactive, Ecoli rRNA inh inactive and proKLK7 act inactive.
Screening c1ccc(COc2cccc(-c3cc4nc(NCc5cccs5)ccn4n3)c2)cc1 returned FGF22 binding inactive, ADAM17 inh inactive, ADAM10 inh inactive, Ecoli rRNA inh -28 and proKLK7 act inactive.
`N/C(Cn1cncn1)=N\NC(=O)C(=O)Nc1cccc(C(F)(F)F)c1` gave FGF22 binding 43.1, ADAM17 inh inactive, ADAM10 inh inactive, Ecoli rRNA inh inactive and proKLK7 act inactive.
Screening COc1ccc(NC(=O)N2C[C@@H](O)COC[C@@H]3O[C@H](CC(=O)N4CCN(C)CC4)CC[C@H]32)cc1 returned FGF22 binding inactive and Ecoli rRNA inh inactive.
For CCOC(=O)CSc1ncnc2c(C(=O)OCC)c3n(c12)CCC3 the results were FGF22 binding 43.1, ADAM17 inh inactive, ADAM10 inh inactive, Ecoli rRNA inh inactive and proKLK7 act inactive.
Screening Cc1ccc(C(=O)O)cc1NC(=S)NC(=O)c1ccc([N+](=O)[O-])c(C)c1 returned FGF22 binding 42.9, ADAM17 inh inactive, ADAM10 inh inactive, Ecoli rRNA inh inactive and proKLK7 act inactive.
`COc1cc(N2N=C(c3ccccc3)CC2c2ccccc2)c(C=O)cc1C=O` (stereo unspecified) gave FGF22 binding inactive, ADAM17 inh inactive, ADAM10 inh inactive, Ecoli rRNA inh inactive and proKLK7 act inactive.
COc1cccc(NC(=O)N[C@H]2CC[C@@H](CC(=O)N3CCCCC3)O[C@@H]2CO)c1 was read as FGF22 binding inactive and Ecoli rRNA inh inactive.
For COc1ccc(CNC(=O)C2CC(O)CN2C(=O)Nc2ccccc2)cc1 (stereo unspecified) the results were FGF22 binding inactive, ADAM17 inh inactive, ADAM10 inh inactive, Ecoli rRNA inh inactive and proKLK7 act inactive.
